Assay outcomes: PubChem BioAssay, several laboratories
CYP2C9 act: increases human cytochrome P450 2C9 activity. P11712. recombinant CYP2C9, luciferin-H conversion, luminescence; stronger effect = higher value; factor 1 = untreated enzyme, 0 = blocked. activation factor at 5 µM. 96,000 tested, 1.4% active. AID 1024;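 active means activation factor of 2 or more for CYP2C9 at a 5 µM dose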
PostGolgi yeast: growth inhibition of a yeast mutant, post-Golgi transport screen; post-Golgi transport phenotypic cell assay; inhibition, % at 10 µM; 98,000 tested, 0.9% active;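 further: yeast cells grown in 1536-well plates; yeast grown about 18 h at 30C before absorbance read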
CYP2C9 inhib: inhibitors of human CYP2C9; P11712; CYP2C9 Supersomes, luciferin-H conversion, luminescence; inhibition, % at 5 µM; 96,000 tested, 20% active;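 active means blocking of liver enzyme CYP2C9 beyond about 50% at 5 µM, limit read from the data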
CYP2C19 inhib: human CYP2C19 inhibition; P33261; CYP2C19 Supersomes, luciferin-H EGE luminescence, 30 min; inhibition, % at 5 µM; 96,000 tested, 21% active;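 active means CYP2C19 inhibition above a set limit at 5 µM in the primary screen, cut at about 50% in these data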
Target sequence (P33261 whole entry, looked up): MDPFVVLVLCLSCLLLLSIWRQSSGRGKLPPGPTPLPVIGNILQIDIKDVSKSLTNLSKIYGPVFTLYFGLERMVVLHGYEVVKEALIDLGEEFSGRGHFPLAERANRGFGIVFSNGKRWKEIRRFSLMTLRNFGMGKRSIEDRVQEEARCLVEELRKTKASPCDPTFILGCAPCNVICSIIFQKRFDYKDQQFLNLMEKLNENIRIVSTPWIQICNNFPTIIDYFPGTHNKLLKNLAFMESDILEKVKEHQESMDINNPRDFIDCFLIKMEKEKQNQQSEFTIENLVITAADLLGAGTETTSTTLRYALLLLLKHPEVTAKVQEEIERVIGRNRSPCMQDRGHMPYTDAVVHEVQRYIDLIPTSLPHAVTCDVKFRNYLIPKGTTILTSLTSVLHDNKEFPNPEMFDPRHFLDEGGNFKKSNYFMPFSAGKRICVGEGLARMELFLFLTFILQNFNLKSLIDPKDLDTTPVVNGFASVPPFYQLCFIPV
CYP2C19 activ: activators of human cytochrome P450 2C19; P33261; recombinant CYP2C19, luciferin-H EGE luminescence; stronger effect = higher value; 0 = fully inhibited enzyme, 1 = untreated enzyme; activation factor at 5 µM; 96,000 tested, under 10 active;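 active means activation factor of at least 2 at 5 µM in the primary screen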
PostGolgi ctrl: yeast control strain growth, post-Golgi counter-screen; efflux-deficient yeast background strain, growth absorbance A615, 16 h; inhibition, % at 10 µM; 98,000 tested, 5% active
Of the large screens only hits and unclear results are named; the others gave an inactive call. Rows were chosen to be rich in hits. Some 32% of all compounds tested hit in one or more screens of this group. Unless noted, no stated cut-off is given here; in the data, active means inhibition above about 30%; inactive means the rest.

c1ccc(COc2ccc(OCCn3cncn3)cc2)cc1	CYP2C9 inhib 96, CYP2C19 inhib 92
CC1CN(C2CCCCC2)c2nc3c(c(=O)[nH]c(=O)n3C)n2C1 (centres undefined)	CYP2C9 inhib 55.7
CCOc1ccc(NC(=O)c2ccccc2NC(=O)CN(C)CC(=O)Nc2ccc(C)cc2)cc1	CYP2C9 inhib 97, CYP2C19 inhib 94
Cc1ccc(Cn2nnc3c(=O)n(CC(=O)c4ccccc4)cnc32)cc1	CYP2C9 inhib 60.3
C=C(C)CSc1nnc(-c2cccc(Cl)c2)n1N	CYP2C19 inhib 58
Cc1cccc(NC(=O)c2cc(NC(=O)c3ccco3)ccc2Cl)n1	none
O=C(Nc1ccc(NC(=O)C2CC2)nc1)c1cccnc1	none
O=S(=O)(c1cccc(Cl)c1)N1CCCC1	none
COc1ccc(C(=O)NCc2nnc(SCC(=O)Nc3cc(C)cc(C)c3)o2)cc1OC	none
Cc1ccc(C)c(C(=O)CC2(O)C(=O)N(C)c3ccccc32)c1 (centres undefined)	none
Cc1ccc2oc(=O)c3cnn(CC(=O)NCCN(C)C)c3c2c1	none (no result: CYP2C9 act, CYP2C9 inhib, CYP2C19 inhib, CYP2C19 activ)
O=C(CCN1CCN(Cc2ccccc2)CC1)Nc1ccc(OCc2ccccc2)cc1	none
Nc1nc(SCc2nnc(SCC(=O)O)n2-c2ccccc2)nc2sc3c(c12)CCCC3	none
Cc1cccc(NCc2ccccc2O)c1C	CYP2C9 inhib 61, CYP2C19 inhib 96
Nc1nc(C(=O)N2CCOCC2)nn1C(=O)c1ccc(Cl)cc1	none
Cc1cccc(C)c1NC(=O)CSc1nnc(-c2ccco2)c(-c2ccco2)n1	none
COc1ccc(OCCC(=O)N2CCCCC2)cc1	CYP2C19 inhib 85
COC(=O)NCc1cccc(CNC(=O)OC)c1	none
CN1C(=O)C(O)(CC(=O)c2ccccn2)c2cc(Br)ccc21 (centres undefined)	CYP2C19 inhib 67.4
CC(=O)c1c(C)nc(-c2ccc(Cl)cc2)nc1N=CN(C)C	CYP2C9 inhib 51
Cc1ccccc1NC(=O)C(C)c1cccc(C(=O)c2ccccc2)c1 (centres undefined)	CYP2C9 inhib 78, CYP2C19 inhib 91
c1ccc(-c2nc(N3CCCCCC3)nc(-n3ccnc3)n2)cc1	PostGolgi yeast 62.1, PostGolgi ctrl 72.0
COc1ccc(S(=O)(=O)N2CCN(Cc3c[nH]c4ccccc34)CC2)cc1	CYP2C19 inhib 52
Cc1cccc(NC(=O)CCc2ccc(C)o2)c1	CYP2C19 inhib 90
Cc1ccc(SCc2nc3ccccc3[nH]2)cc1	CYP2C19 inhib 89.2
CC(C)CC(=O)Nc1ccccc1Oc1ccccc1	none
N#Cc1nc(-c2cccs2)oc1NCc1ccccc1Cl	CYP2C9 inhib 57.0
Cc1c(O)ccc(-c2[nH]ncc2-c2nc3ccccc3s2)c1O	CYP2C9 inhib 69, CYP2C19 inhib 87
COc1cc(C(=O)Nc2cccc(-c3nc4ncccc4o3)c2C)cc(OC)c1OC	none
Cc1ccc2c(N)c(C)ccc2c1	CYP2C19 inhib 67
CCN(CC(=O)Nc1ccc2c(c1)OCCO2)S(=O)(=O)c1cccs1	CYP2C9 inhib 85, CYP2C19 inhib 62
Cc1cc(C)nc(SCNC(=O)c2ccc(F)cc2)n1	PostGolgi yeast 32, CYP2C19 inhib 62
C=CCn1c(-c2cccc(OC)c2)nc2nc3ccccc3nc21	none
CCc1cc2c(=O)n(Cc3ccco3)c(SCC(=O)N3CCCc4ccccc43)nc2s1	CYP2C9 inhib 87.2
Cc1cc(C(F)(F)F)n2nc(-c3cnn(C)c3C(F)(F)F)c(Cl)c2n1	CYP2C9 inhib 72, CYP2C19 inhib 51
Cc1ccnc(NS(=O)(=O)c2ccc(NC(=O)C3CCCO3)cc2)n1 (centres undefined)	none
CCN(CC)C(=O)CSc1nc2ccc(NC(=O)CSc3nnc(COc4ccccc4C)n3C)cc2s1	none
CC1CN(c2cc(=O)n(-c3ccccc3)c(=O)[nH]2)CC(C)O1 (centres undefined)	none
CCOC(=O)C(NC(=O)CCC(=O)Nc1ccc(S(N)(=O)=O)cc1)C(O)c1ccccc1 (centres undefined)	none
Cc1ccc(Sc2c(C)nn(C(=O)c3cccc(S(=O)(=O)N4CCOCC4)c3)c2C)cc1	CYP2C9 inhib 78, CYP2C19 inhib 53
O=C(CS(=O)(=O)c1c[nH]c2ccccc12)N1CCCCC1	CYP2C19 inhib 63.7
Cc1cc(/C=N\NC(=O)c2cccs2)c(C)n1-c1ccc2ncccc2c1	none
CCOc1ccc(OCC)c(NC(=O)CN2CCC(NC(=O)c3cccc(F)c3)CC2)c1	CYP2C9 inhib 68, CYP2C19 inhib 74
CCOCCCNCc1cccc(OC)c1	none
Cc1ccc2c3c(c(SCC(=O)Nc4nccs4)nc2c1)CCCC3	none
Clc1ccc(OCCSc2ncccn2)c2ccccc12	none
O=C(OCc1nnc(-c2ccc(Cl)cc2)o1)c1ccncc1	CYP2C9 inhib 67, CYP2C19 inhib 65
COc1ccc(N2C(=O)C(CC(=O)Nc3ccccc3)N(Cc3ccc4c(c3)OCO4)C2=O)cc1 (centres undefined)	none
O=C(NCc1ccc2c(c1)OCO2)c1nn2cccnc2c1Cl	none
O=C(Nc1nncs1)Oc1ccccc1	none (no result: PostGolgi yeast)
Cc1ccc(-c2csc(N(Cc3ccccc3)C(=O)COc3ccccc3)n2)cc1	none
CC1CC(=O)c2cnc(Nc3cccc(C(F)(F)F)c3)nc2C1 (centres undefined)	CYP2C19 inhib 53.4
O=C(O)C1CCCCC1C(=O)Nc1ccccc1Nc1ccccc1 (centres undefined)	CYP2C9 inhib 86, CYP2C19 inhib 56
O=S(=O)(N/N=C1\CC(c2ccccc2)Oc2ccccc21)c1ccccc1 (centres undefined)	none
COc1ccc(Cc2nn3c(-c4cc(OC)c(OC)c(OC)c4)nnc3s2)cc1	CYP2C9 inhib 75, CYP2C19 inhib 69, PostGolgi ctrl 35
COCC(=O)N(C)c1nnc(-c2cnc(C)cn2)s1	none
C=CCOC(=O)C1=C(C)Nc2nnnn2C1c1cc(OC)ccc1OC (centres undefined)	CYP2C9 inhib 51, CYP2C19 inhib 71
CCNC(=O)CC1C(=O)N(c2ccc(F)cc2)C(=O)N1CCC(C)C (centres undefined)	none
NC(=O)CSc1nc2cc3c(cc2c(=O)n1CCCC(=O)NCc1ccc2c(c1)OCO2)OCO3	CYP2C9 inhib 74
Cc1ccc(C(=O)/C=C/c2cn(CN3CCN(C)CC3)c3ccccc23)cc1	CYP2C9 inhib 79, PostGolgi ctrl 41
CCOc1ccc(C2CC(c3ccccc3)Nc3nc(N)nn32)cc1 (centres undefined)	CYP2C9 inhib 51.3
N#C/C(=C/Nc1ccccc1)c1ccsc1	none
COC(=O)CCC(=O)Nc1sc(C)c(C)c1C(N)=O	none
O=C1NC2(CCCCC2)NN1c1ccccc1	none
COCC(=O)Nc1nc(-c2ccccc2)c(C)s1	CYP2C19 inhib 51.7
c1ccc(CNc2ccc3ccccc3n2)nc1	CYP2C19 inhib 75
